HT1080 IDH1KD tx: HT-1080 IDH1 knockdown cell toxicity (counter line) | HT-1080 IDH1 knockdown viability, ATP luminescence, 48 h | Potency, µM (highest dose often 46.1 µM), usual class: cytotoxic | 2% of 360,000 active
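Assay cells: HT-1080 with IDH1 knockdown, 750 per well, RPMI/5% FBS. Exposure: 48 h at 37 °C following 2 h pre-incubation. Read: CellTiter-Glo luminescence; fitted concentration-response, curve class assigned.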
HT1080-NT tox: kills 2HG-producing HT-1080-NT fibrosarcoma cells | HT-1080-NT fibrosarcoma viability, CellTiter-Glo ATP luminescence, 48 h | 1.6% of 360,000 active | Potency, µM (top dose mostly 46.1 µM), hits mostly cytotoxic;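 further: NT is the 2HG producing partner of a matched IDH1 knockdown line; nearly all actives have a fitted effect of over 55% in size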
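Viability of the 2HG-overproducing fibrosarcoma line after 48 hours of compound exposure at 37 degrees C was determined by luminescence with CellTiter-Glo, and concentration-effect curves were then fitted and categorized.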
IL1B secr inh: inflammasome signaling inhibition, IL-1 beta readout. THP-1 LPS/ATP IL-1B secretion, AlphaLISA, 16 h; stronger effect = lower value. activity change, % at 57.5 µM. 4.7% of 360,000 active; in the data active means activity change below about -50%; inconclusive means mostly about -30% to -49%
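THP-1 cells pretreated 1 hr with compounds (up to 57.5 uM final), then stimulated with LPS (250 ng/mL final) plus ATP (1.25 mM final); secreted IL-1B measured by AlphaLISA after 16 hr, decreased signal indicating inhibition.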
DT40 TDP1 CPT: DT40-hTDP1 cell growth loss with CPT. chicken DT40 Tdp1-/-;hTDP1 cells + 20 nM CPT, ATP luminescence, 48 h. Potency, µM (top dose mostly 46.2 µM), most hits filed as inhibitors. 12% of 420,000 active; further: nearly all actives have a fitted effect of over 55% in size
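Cell growth measured by CellTiter-Glo luminescence after a minimum 48 h, 37 C compound exposure with 20 nM CPT in Tdp1-knockout DT40 cells stably expressing hTDP1, seeded 400/well; qHTS titration format.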
DT40 TDP1 no CPT: qHTS for Inhibitors of human tyrosyl-DNA phosphodiesterase 1 (TDP1): qHTS in cells in absence of CPT | DT40 Tdp1-/- hTDP1 cells, no CPT, ATP luminescence, 48 h | Potency, µM (series often up to 46.2 µM), most hits filed as inhibitors | 15% of 420,000 active | AID 686978, 2013; further: nearly all actives have a fitted effect of over 55% in size
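Chicken DT40 Tdp1-/- cells complemented with human TDP1, screened without camptothecin (DMSO vehicle only), 400 cells/well. Compounds pin-transferred, cells incubated at 37 °C for at least 48 hr. Growth read as ATP-dependent luminescence (CellTiter-Glo, 30 min at RT).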
Each line names hits and unclear results; the compound was inactive in the other large screens. Compounds with a hit are over-represented: about 19% of the library has one in this group of screens. Unless noted, the call rests on the fitted dose curve; in most records, active means well fitted curve in the direction sought with a large enough effect; inconclusive means small, poorly fitted or top-dose-only effect, or another doubt; inactive means no such curve, though single readings can be large; an effect the other way counts as inactive or inconclusive.

Cc1cc(C(=O)OCc2nnc(-c3ccccc3)o2)c(C)n1-c1ccccc1	DT40 TDP1 CPT 18µM, DT40 TDP1 no CPT 21µM
COC(=O)[C@]12CCCCC=C1N(CCC1=CCCCC1)C(=O)[C@H](CC(=O)NCCCCc1ccccc1)C2	HT1080 IDH1KD tx inconclusive, HT1080-NT tox inconclusive, IL1B secr inh inconclusive, DT40 TDP1 CPT inconclusive, DT40 TDP1 no CPT 18µM
O=C(Nc1ccc(N2CCOCC2)c(Cl)c1)c1c(F)c(F)c(F)c(F)c1F	DT40 TDP1 CPT 23µM, DT40 TDP1 no CPT 16µM
O=C(NCC(c1ccco1)N1CCN(c2ccccc2F)CC1)c1cccs1 (stereo not given)	DT40 TDP1 no CPT inconclusive
O=c1[nH]ccc2c(O)cccc12	HT1080 IDH1KD tx inconclusive, HT1080-NT tox inconclusive, DT40 TDP1 CPT inconclusive, DT40 TDP1 no CPT 21µM
CCOc1ccc(CCNC(=O)Cn2ncc3c(=O)oc4ccc(C)cc4c32)cc1	none (no result: HT1080 IDH1KD tx, HT1080-NT tox, IL1B secr inh)
COc1cccc(NC(=O)CN(C)C(=O)c2cn(-c3ccccc3)nc2-c2cccs2)c1	HT1080 IDH1KD tx inconclusive, HT1080-NT tox inconclusive, IL1B secr inh -53, DT40 TDP1 CPT inconclusive, DT40 TDP1 no CPT inconclusive
CC(=O)OCCCN(C)CC/C=C1/c2ccccc2CSc2ccccc21	HT1080 IDH1KD tx inconclusive, HT1080-NT tox inconclusive, IL1B secr inh -70, DT40 TDP1 CPT inconclusive, DT40 TDP1 no CPT inconclusive
COc1cccc(C(=O)N2C(C(C)C)COc3cc(Br)ccc3S2(=O)=O)c1 (stereo not given)	HT1080 IDH1KD tx inconclusive, HT1080-NT tox inconclusive, DT40 TDP1 CPT 26µM, DT40 TDP1 no CPT 23µM
CC(C)Oc1ccc(C(CC(=O)O)Cc2ccccc2)cc1 (stereo not given)	none
CC(C)(C)C(=O)Nc1sc(-c2ccccc2)cc1C(=O)O	HT1080 IDH1KD tx inconclusive, HT1080-NT tox inconclusive, IL1B secr inh -78, DT40 TDP1 CPT inconclusive, DT40 TDP1 no CPT inconclusive
O=C(NCc1ccc2c(c1)OCO2)C1CCCN(S(=O)(=O)c2cccc3nonc23)C1 (stereo not given)	DT40 TDP1 CPT inconclusive, DT40 TDP1 no CPT inconclusive
CC1CC(C)CN(S(=O)(=O)c2ccc(C(C)(C)C)cc2)C1 (stereo not given)	DT40 TDP1 CPT inconclusive, DT40 TDP1 no CPT inconclusive
Cc1ccc(OCC(=O)O)c(-n2nc3ccccc3n2)c1	none
CC(C)OC(=O)c1cc2c(ccn2C)n1CC(=O)N(Cc1ccccc1)c1ccccc1	IL1B secr inh -64, DT40 TDP1 CPT inconclusive, DT40 TDP1 no CPT 16µM
Cc1ccc(F)c(NC(=O)C2CCCCC2C(=O)O)c1 (stereo not given)	none
CN1C(=O)/C(=C/c2ccc(OCc3ccccc3F)cc2)NC1=S	none
O=C(c1ccccc1)N1CCN(c2cc(Cl)nc3cc(-c4cccc(Cl)c4)nn23)CC1	DT40 TDP1 CPT 16µM, DT40 TDP1 no CPT 4.6µM
CCCN(Cc1cc2cc(OC)ccc2[nH]c1=O)C(=O)c1ccco1	DT40 TDP1 CPT 29.1µM, DT40 TDP1 no CPT 16.4µM
O=C(CCC1CCCCC1)NCCN1C2=NC[C@H](Cc3ccc(O)cc3)N2C[C@H]1Cc1ccc(O)cc1	DT40 TDP1 CPT inconclusive, DT40 TDP1 no CPT inconclusive
COc1ccc(-c2nc(-c3cccc(C)c3)no2)cc1OC	none
Cc1ccc(-n2c(C)c3c(C)nnc(C)c3c2C)cc1C	IL1B secr inh inconclusive, DT40 TDP1 CPT 15µM, DT40 TDP1 no CPT 15µM
COC(=O)c1ccc(Nc2cc(C)nc(-c3ccccc3O)n2)cc1	DT40 TDP1 CPT inconclusive, DT40 TDP1 no CPT inconclusive
CC(=O)OC(C)(C)C1Cc2cc3ccc(=O)oc3cc2O1 (stereo not given)	none
O=C(CSc1nnc2sc3ccccc3n12)NCc1ccco1	HT1080 IDH1KD tx inconclusive, HT1080-NT tox inconclusive, DT40 TDP1 CPT inconclusive, DT40 TDP1 no CPT 12.6µM
Cc1ccc(S(=O)(=O)NC2c3cccc4cccc(c34)C2Sc2n[nH]c(N)n2)cc1 (stereo not given)	HT1080 IDH1KD tx inconclusive, HT1080-NT tox inconclusive, DT40 TDP1 CPT 21µM, DT40 TDP1 no CPT 16µM
O=C(N/C(=C/c1cccc(Br)c1)c1nc(=S)[nH][nH]1)c1ccccc1	HT1080 IDH1KD tx inconclusive, HT1080-NT tox inconclusive, IL1B secr inh -100.5, DT40 TDP1 CPT inconclusive, DT40 TDP1 no CPT inconclusive
CCOC(=O)c1c(C)[nH]c(C)c1S(=O)(=O)N(C)CC(=O)Nc1cccc(C(F)(F)F)c1	DT40 TDP1 CPT inconclusive (no result: HT1080 IDH1KD tx, HT1080-NT tox, IL1B secr inh)
Nc1nc(NCCCN2CCOCC2)nc(Nc2cccc(Cl)c2)c1[N+](=O)[O-]	HT1080 IDH1KD tx inconclusive, IL1B secr inh -92, DT40 TDP1 CPT inconclusive, DT40 TDP1 no CPT inconclusive
COC(=O)c1ccc(N2CCCCC2)c(NS(=O)(=O)c2ccc(C)cc2)c1	DT40 TDP1 CPT 16.4µM, DT40 TDP1 no CPT inconclusive
COc1ccccc1N1CCN(C(=O)c2ccc(S(=O)(=O)N3CCCC3)cc2)CC1	DT40 TDP1 CPT inconclusive, DT40 TDP1 no CPT 16µM
COc1cc(C(=O)NCCC(c2ccccc2)c2ccccc2)cc(OC)c1OC	DT40 TDP1 CPT inconclusive, DT40 TDP1 no CPT inconclusive
CCN1CCc2c(sc(NC(=O)Cc3ccccc3)c2C(=O)OC)C1	IL1B secr inh inconclusive, DT40 TDP1 CPT 11.6µM, DT40 TDP1 no CPT inconclusive
Cc1ccc(C(=O)NC2CCc3ccccc3C2=O)cc1 (stereo not given)	DT40 TDP1 CPT inconclusive
COc1cc(OC)c(NC(=S)Nc2cccc(C(C)=O)c2)cc1Cl	DT40 TDP1 no CPT inconclusive
Cc1cc(CNC(=O)COC(=O)c2ccc(Cl)c(N)c2)cc(C)c1O	none
O=C(CSc1nc2cc(Cl)ccc2s1)NC(=O)NCc1ccco1	HT1080-NT tox inconclusive, DT40 TDP1 no CPT inconclusive
COCCNC(=O)CN(Cc1ccc2c(c1)OCO2)C(=O)CCC(=O)Nc1nccs1	DT40 TDP1 CPT 18µM, DT40 TDP1 no CPT 18µM
O=S(=O)(NC1c2cccc3cccc(c23)C1Sc1ncccn1)c1ccc(Cl)cc1 (stereo not given)	DT40 TDP1 CPT inconclusive, DT40 TDP1 no CPT inconclusive
N#Cc1ccccc1OCCCN1CCC(Cc2ccccc2)CC1	HT1080 IDH1KD tx inconclusive, IL1B secr inh inconclusive, DT40 TDP1 CPT inconclusive, DT40 TDP1 no CPT 16µM
COc1ccc2[nH]cc(/C=C/c3cc[n+](C)cc3)c2c1	DT40 TDP1 CPT inconclusive, DT40 TDP1 no CPT 5.2µM
S=C(NCCc1ccccc1)N1CCCC1	none
Cc1ccc(C)c(C(O)c2ncc(-c3ccc4ccccc4c3)[nH]2)c1 (stereo not given)	DT40 TDP1 CPT 18µM, DT40 TDP1 no CPT inconclusive
O=C(NC1CCCCC1)C1(S(=O)(=O)c2ccc(Cl)cc2)CC1	none
Cc1csc(NC(=O)c2ccc3nc[nH]c3c2)n1	DT40 TDP1 CPT inconclusive, DT40 TDP1 no CPT 23µM
CC(C)(C)NC(=O)c1ccc(NC(=O)c2ccccc2-c2ccccc2C(=O)O)cc1	none

From PubChem BioAssay
